Only a sample is shown.
aSyn 5UTR act = Activators working through SNCA 5'UTR binding (MLPCN) | alpha-synuclein 5'UTR reporter, activators screen | activity score, % (tested at 7.5 µM), hits read low | AID 1814 | hit rate 7.1% among 300,000; in the data active means activity score below about -60%
Active calls of the source: *.

SMILES | aSyn 5UTR act
C#CCSc1nnc(-c2ccc(OC)cc2)o1 | -266.2*
O=C(Nc1ccc(Cl)cn1)c1ccc(Oc2ccccc2)cc1 | -142.5*
c1ccc(-c2noc(CCC3CCCC3)n2)cc1 | -120.7*
O=C(NCCCn1ccnc1)c1cc(-c2cccc(O)c2)on1 | -64.6*
O=C(c1ccc2c3n(nc2c1)-c1ccc(Cl)cc1CO3)N1CCOCC1 | -109.2*
Cc1ccc(C(=O)Cn2nnc3ccccc32)cc1 | -161.4*
Cc1ccnc(Nc2nc(-c3c(C)nc4sccn34)cs2)c1 | -103.1*
Cc1ccc(N=Nc2c(O)n(CN3CCOCC3)c3ccccc23)cc1 | -115.5*
Cc1occc1-c1nnc(SCC(=O)Nc2nc(C(C)(C)C)cs2)o1 | -111.0*
CCOC(=O)/C(C#N)=C/c1c[nH]c2ccccc12 | -66.2*
CCc1c(C(=O)Nc2ccc(OC)cc2)[nH]c(C)c1C(C)=O | -93.1*
CC(C)N1CCc2c(sc(NC(=O)c3ccc([N+](=O)[O-])o3)c2C(N)=O)C1 | 104.2
O=C(N/N=C/c1ccccn1)NC12CC3CC(CC(C3)C1)C2 | -105.1*
O=C(/C=C/c1cccs1)Nc1cccc(NC(=O)/C=C/c2cccs2)n1 | -180.9*
O=C(Nc1ncc(Cc2ccc(SC(F)F)cc2)s1)c1ccc(OC(F)F)cc1 | -128.6*
Brc1ccc(-n2cnc(-c3ccccc3)c2)cc1 | -136.0*
CC(=O)Oc1ccc2cc(-c3ccccc3)c(=O)oc2c1 | -162.5*
c1ccc2c(CCNc3ncnc4nc[nH]c34)c[nH]c2c1 | -72.7*
Cc1ccc(NC(=O)C2COc3ccccc3O2)cc1C (stereo not drawn) | -170.8*
Cn1c2ccccc2c2cc(C(=O)N3CCN(CCO)CC3)sc21 | -86.4*
Cc1ccc(-c2nc(NCc3ccco3)n(S(C)(=O)=O)n2)cc1 | -71.6*
O=[N+]([O-])c1ccccc1OCCOc1ccccc1[N+](=O)[O-] | -138.5*
NC(=O)c1ccccc1-c1nc(-c2ccccc2)no1 | -82.2*
CCCCOC(=O)c1ccc(Nc2ncnc3nc[nH]c23)cc1 | -118.2*
c1cncc(-c2noc(CC3CCCCC3)n2)c1 | -87.3*
SMILES | aSyn 5UTR act
Cc1ccc2c(Cl)c(C(=O)Nc3cc(C)on3)sc2c1 | -121.7*
Cn1c(CSc2ccccc2)c(C#N)c2ccccc21 | -131.1*
Fc1ccc(-c2nc(-c3cccs3)no2)cc1 | -134.1*
CCn1cnc2sc(C(=O)Nc3ccc4c(c3)OCO4)c(C)c2c1=O | -145.1*
O=C(Nc1nnc(-c2ccccc2F)s1)c1cccnc1 | -115.7*
CCOc1ccc(S(=O)(=O)N2c3ccccc3CC2C)cc1 (stereo not drawn) | 92.6
CCOc1ccc(NC(=O)c2ccc(OC)cc2)cc1 | -114.0*
COc1cccc(NC(=O)CSc2ccccn2)c1 | -144.3*
Cc1cc2nc3c(nc2cc1C)CCCC3 | -177.5*
CCCc1ccc(-c2cc(C(=O)NC3=NCCS3)c3ccccc3n2)cc1 | -190.7*
COc1ccccc1NC(=S)N/N=C/c1cccc(C)c1 | -66.4*
Cc1ccc(NC(=O)CNC(=O)c2ccccc2F)cc1Cl | -69.2*
CCOc1ccc(S(=O)(=O)N(CC(=O)N/N=C/c2ccc(-c3ccc([N+](=O)[O-])cc3)o2)c2ccccc2)cc1 | -71.9*
CC(C)(C)c1csc(NC(=O)Nc2ccccc2)n1 | -140.9*
CCOC(=O)c1sc(=NC(=O)COc2ccccc2)n(C)c1C | -90.1*
c1cnc(SCCOc2ccc3c(c2)CCC3)nc1 | -111.4*
O=C(Cn1cccc1C(=O)c1ccccc1)NCc1ccccc1Cl | -73.9*
O=C(Cc1ccc(Cl)cc1)NCc1ccccc1Cl | -66.0*
Cc1ccc(C2=NCN(c3ccc(C(=O)O)cc3)C(=S)N2)cc1 | -116.5*
Cc1ccnc(NC(=O)c2ccc(Br)s2)c1 | -114.7*
Cc1cnc(NC(=O)c2ccco2)s1 | -93.9*
c1ccc(Nc2nc(-c3cccs3)cs2)nc1 | -165.3*
Cc1ccc2c(Cl)c(C(=O)NCC3CCCO3)sc2c1 (stereo not drawn) | -137.3*
CC(C)c1ccc(C2CC(c3ccc(Br)cc3)=NN2C(N)=S)cc1 (stereo not drawn) | -97.4*
COCCNc1ncnc2c1cnn2-c1ccc(Cl)cc1 | -77.9*
SMILES | aSyn 5UTR act
FC(F)(F)c1cc(-c2ccccn2)nc2cc(-c3ccccc3)nn12 | -77.6*
O=C(NCCc1ccccc1)c1ccc(-n2cnnn2)cc1 | -66.1*
O=C(COc1ccccc1)Nc1cccc(-c2nc3ccccc3[nH]2)c1 | -63.5*
Cc1cc2nc(-c3ccc(SCC(=O)NC(C)C)nc3)[nH]c2cc1C | -134.4*
Nc1ccc2c(c1)C(=O)C(=O)c1ccccc1-2 | 129.7
Cn1ccnc1SCC(=O)N1CCc2ccccc21 | -68.9*
COc1cccc(/C(N)=N/OC(=O)Cc2ccccc2[N+](=O)[O-])c1 | -77.1*
O=C(c1ccccc1)c1cc([N+](=O)[O-])ccc1N1CCOCC1 | 101.3
CC(C)(C)S(=O)(=O)c1cnc2c(-c3ccsc3)cnn2c1N | -74.4*
CCc1ccc(NC(=O)c2cnc3n(c2=O)CCS3)cc1 | -185.4*
COc1cc(NC(=O)C/C(C)=N/NC(=O)c2ccccn2)c(OC)cc1Cl | -80.3*
CCNc1nc(N)c(C(=O)c2ccc(Cl)s2)s1 | -187.6*
COCc1cccc(NC(=O)CCc2ccccc2)c1 | -99.4*
CN(c1ccccc1)S(=O)(=O)c1cc(C(=O)OCC(N)=O)ccc1Cl | -85.1*
COc1cc(OC)cc(-c2nnc(SCc3c(F)cccc3Cl)o2)c1 | -101.3*
O=C(O)c1cccc2c1-c1ccccc1/C2=N\Nc1ccccc1 | -82.9*
Cn1cc(Br)c(C(=O)N/N=C/c2cc3c(cc2Cl)OCO3)n1 | -140.3*
CCSc1nnc(NC(=O)c2ccc(Br)s2)s1 | -89.3*
COc1ccc(/C=C/c2cc(C(=O)O)c3ccccc3n2)cc1 | 80.6
C/C(N)=C(/C#N)C(=O)CSc1nc2ccccc2[nH]1 | -114.8*
COc1cc(SC)ccc1C(=O)NCCOc1ccc(F)cc1 | -150.1*
O=C(COC(=O)c1ccccc1Cc1ccccc1)Nc1ccc(SC(F)F)cc1 | -109.3*
Brc1ccc(Nc2nc(-c3cccnc3)cs2)cc1 | -161.1*
CCc1cc2c(=O)n(-c3ccc(Br)cc3)cnc2s1 | -160.3*
CCOc1ccc2nc(SCC3CC3(Cl)Cl)[nH]c2c1 (stereo not drawn) | -152.8*
SMILES | aSyn 5UTR act
N#Cc1cn(-c2ccccc2)nc1-c1ccc2c(c1)OCCO2 | -183.9*
COc1ccc(-n2ncc3c(N4CCN(Cc5ccccc5)CC4)ncnc32)cc1 | -115.0*
COc1cccc(COc2ccc3ccc(=O)oc3c2)c1 | -139.3*
O=C(CNC(=O)c1ccco1)Nc1ccc(Br)cc1 | -141.6*
CC1CN(S(=O)(=O)c2ccc(C(=O)Nc3nnc(-c4ccc5c(c4)CCCC5)o3)cc2)CC(C)O1 (stereo not drawn) | 75.6
COc1ccccc1NC1=C(Cl)C(=O)N(c2ccccc2)C1=O | -70.3*
CCOc1cc(/C=C/c2nc3ccccc3c(=O)[nH]2)ccc1O | -132.7*
Cc1ccc(S(=O)(=O)/N=C2/C=C(C3C(=O)CC(C)(C)CC3=O)C(=O)c3ccccc32)cc1 | -179.9*
CCOC(=O)C(=CN=C(N)Nc1nc2ccccc2o1)C(=O)OCC | -118.9*
c1ccc2nc(-c3ccc(-n4ccnc4)cc3)ccc2c1 | -223.8*
O=C(/C=C/c1ccc2c(c1)OCO2)Nc1ccc(Cl)cn1 | -109.6*
CCCCCc1ccc(-c2cn(Cc3ccc(C)cc3)nn2)cc1 | -99.5*
CCOC(=O)c1cnc2c(-c3ccccc3)cnn2c1C | -112.4*
Cc1onc(-c2ccccc2Cl)c1C(=O)NCc1ccco1 | -80.2*
CC(C)(C)N=C1NN=C(c2ccc(Cl)cc2)CS1 | -108.5*
Cc1ccc(NC(=S)N/N=C/c2ccc([N+](=O)[O-])s2)cc1 | -73.9*
C/C(=N\NC(=O)c1cccs1)c1ccc2ccccc2c1 | -92.1*
O=C(Nc1cccnc1Cl)c1cc(-c2ccco2)on1 | -80.3*

Source: PubChem (Broad Institute)
